High-throughput results from PubChem BioAssay.
GLP-1R inv ag – acts as inverse agonist at human GLP-1 receptor | P43220 | HEK293 GLP-1R CRE-luciferase, luminescence, 24 h; GLP-1R form is constitutively active | Potency, µM (series often up to 38.3 µM), without a hit: at the top dose activity change, negative = inhibition, hits mostly inhibitors | 410,000 tested, 1.6% active; further: on the % scale 0 is the no-effect control and ±100 the full control effect; nearly all actives have a fitted effect of over 55% in size
Target sequence (P43220 whole entry, looked up): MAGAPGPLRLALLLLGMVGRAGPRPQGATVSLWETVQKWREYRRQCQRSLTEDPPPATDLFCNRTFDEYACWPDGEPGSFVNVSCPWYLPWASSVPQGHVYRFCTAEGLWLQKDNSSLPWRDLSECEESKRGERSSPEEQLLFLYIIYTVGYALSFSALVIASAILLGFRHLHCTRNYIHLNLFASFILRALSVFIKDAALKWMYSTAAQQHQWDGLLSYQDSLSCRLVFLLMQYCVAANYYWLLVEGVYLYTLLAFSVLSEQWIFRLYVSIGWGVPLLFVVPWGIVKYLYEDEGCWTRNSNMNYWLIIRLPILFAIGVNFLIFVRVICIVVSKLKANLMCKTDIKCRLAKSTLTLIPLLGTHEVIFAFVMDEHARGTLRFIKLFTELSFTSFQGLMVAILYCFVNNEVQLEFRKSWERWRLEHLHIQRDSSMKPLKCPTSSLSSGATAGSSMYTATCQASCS
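Using stably transfected HEK293 (constitutively active GLP-1R, cAMP-luciferase reporter), compounds were incubated 24 hr and luciferase measured by luminescence.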
HEK293 tox – cytotoxicity in counter-screen for GLP-1R inverse agonists | HEK293 cAMP-luciferase reporter cells, luminescence, 24 h | Potency, µM (titrated, usually from 38.3 µM), for inactives: at the top dose activity change, negative = inhibition, most hits filed as inhibitors | 410,000 tested, 0.13% active;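 further: loss of luciferase light is scored as toxicity; on the % scale 0 is the no-effect control and ±100 the full control effect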
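To flag toxic compounds, the library was rerun on cells for 24 hr at 37 deg C and 5% CO2. Viability-linked luminescence was captured 12 min after adding luciferase detection reagent.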
GLP-1R agonist – GLP-1 receptor (human) agonism; Potency, µM (highest dose often 45.6 µM), for the others: at the highest dose activation, hits mostly activators; 380,000 tested, 0.007% active; HEK293 GLP-1R CRE-luciferase, luminescence, 4-6 h; cells express a hypersensitive GLP-1R form; AID 624172; P43220; further: % of control where 0% means no effect
PTHR1 agonist – agonists of human PTHR1 parathyroid hormone receptor; Q03431; HEK293 GP2 PTHR1 cells, GloSensor cAMP luminescence, 1 h; Potency, µM (series often up to 115 µM), for inactives: at the top dose activation, most hits filed as activators; 410,000 tested, 0.075% active; AID 743266; further: nearly all actives have a fitted effect of over 55% in size
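HEK-293-derived GP2 cells expressing PTHR1 and a GloSensor cAMP reporter, 3,000/well, plated overnight, given luciferin plus IBMX (each 0.5 mM as added) for 1 h at 37 °C, then compound for 1 h at 37 °C. Luminescence was read after 15 min at room temperature.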
* hit, by the source's call; i = inactive; u = inconclusive; x = not tested or not shown; [ ] = another dose, or the depositor's remark. A selection: hits, their analogues and other compounds. The true share with any hit is near 1.7%. The call rests on the fitted dose curve; in most records, active means well fitted curve in the direction sought with a large enough effect; inconclusive means small, poorly fitted or top-dose-only effect, or another doubt; inactive means no such curve, though single readings can be large; an effect the other way counts as inactive or inconclusive. Potency means the concentration at half of the fitted maximal effect.

SMILES	GLP-1R inv ag	HEK293 tox	GLP-1R agonist	PTHR1 agonist
COc1ccc(S(=O)(=O)NC2CC(=O)N(c3cccc(F)c3)C2)cc1OC (configuration not stated)	11%	-14%	0%	-25%
COC(=O)C1(C)CCCC2(C)C3CCC(C(C)C)C(CO)C3C(CO)CC12 (configuration not stated)	10µM*	u	0%	-45%
COc1cc(Cn2c(=O)sc3ccccc32)ccc1OCCC(C)C	10µM*	2%	x	-20%
CC(C)N1CCN(CCCc2ccccc2)CC1CCO (configuration not stated)	-13%	2%	6%	-11%
COc1ccc(NC(=O)N2CCc3c(sc4c3CCCC4)C2c2ccc(F)cc2)cc1 (configuration not stated)	2.8µM*	6%	x	-21%
CN1C2Cc3c(n(C)c4ccccc34)C1CC=C2CO (configuration not stated)	23%	-22%	14%	-5%
O=C(Nc1nc2cc3c(cc2s1)OCCO3)c1cccc(N2C(=O)CCC2=O)c1	u	1%	-2%	-95%
C/C(=N\NC(=O)C(=O)Nc1cccc(Cl)c1C)c1ccncc1	0%	15%	5%	i
CCOC(=O)c1c(C)[nH]c(N=Nc2ccccc2)c1C	10µM*	u	11%	i
O=S(Cc1cc(Oc2ccccc2)nc(-c2ccccc2)n1)c1ccccc1 (configuration not stated)	10µM*	13%	12%	-8%
COc1ccccc1C(=O)NC(=O)COC(=O)Cc1ccc(F)cc1	3%	-1%	-9%	u
CCOC(=O)c1cnc(-n2nc(C)cc2C)nc1NCc1ccccc1	3.5µM*	u	-2%	-18%
S=C(NC1CCCCC1)NN(c1ccccc1)c1ccccc1	10µM*	u	-3%	-6%
CCc1ccc(CNC(=O)C(C)n2ccc3cc(S(=O)(=O)N4CCCCCC4)ccc32)cc1 (configuration not stated)	10µM*	-10%	x	i
CN(c1ccc(F)cc1)S(=O)(=O)c1ccc(Cl)c(C(=O)NCC(c2ccco2)N2CCCCC2)c1 (configuration not stated)	u	-28%	-3%	-16%
CCOc1ccc(C(=O)N2CCC(c3nc4ccccc4o3)CC2)cc1	-17%	-2%	x	-6%
CC(C)N(Cc1nc(-c2ccc(Cl)cc2)no1)C(=O)c1ccc(C(C)(C)C)cc1	-7%	8%	-3%	-36%
COc1ccc2nc(NC(=O)C3CSC4(C)CCC(=O)N34)sc2c1 (configuration not stated)	-27%	-5%	-4%	-25%
O=C(c1ccccc1)N(C(=O)c1ccccc1)N1CCCC1	10µM*	-5%	10%	-1%
O=C(/C=C/c1ccc([N+](=O)[O-])cc1)NCc1ccccn1	9%	15%	7%	i
CC(NCC(=O)Nc1ccccc1C(=O)NC1CC1)c1cccc(C(F)(F)F)c1 (configuration not stated)	13µM*	0%	11%	-31%
O=C(c1ccccc1)c1ccc(N2CCN(C(=O)c3cccc(F)c3F)CC2)c(F)c1	10µM*	0%	2%	-42%
Cn1nc(C(C)(C)C)cc1C(=O)N1CCCCC1c1cc(C(=O)Nc2cccc(C#N)c2)no1 (configuration not stated)	10µM*	-1%	0%	-35%
NC(=S)N/N=C/c1ccc2ccccc2c1	5.6µM*	3.2µM*	-1%	i
Cc1ccc(S(=O)(=O)Nc2ccc(Nc3nccn4c(-c5ccc6ccccc6c5)cnc34)cc2)cc1	u	-3%	-8%	i
SMILES	GLP-1R inv ag	HEK293 tox	GLP-1R agonist	PTHR1 agonist
COc1ccc(-c2nc3ccc(C4=C(C)CC(=O)NN4)cc3[nH]2)cc1	x	x	29%	x
Cc1ccc2ncc(C(=O)c3ccc(C)c(C)c3)c(S(=O)(=O)c3ccc(F)cc3)c2c1	13µM*	-17%	x	-24%
Cn1c(-c2cccc(Br)c2)n[nH]c1=O	23%[7.66 µM]	-1%[7.66 µM]	13%	-24%
CCCCN(CCCNC(=O)CN1N=C(c2ccccc2)CCC1=O)c1ccccc1	10µM*	-1%	x	i
Fc1ccc(COc2ccc(Br)cc2CNCc2ccncc2)cc1	u	2%	5%	-10%[57.5 µM]
CS(=O)(=O)N1CCN(C2C3CC4CC(C3)CC2C4)CC1 (configuration not stated)	17%	-9%	4%	-18%
CCOC(=O)c1c(C)[nH]c(C)c1C(=O)CSc1nc2ccccc2c(=O)n1-c1ccc(CC)cc1	10µM*	-12%	9%	-11%
N#CC1(Cc2ccccc2)c2ccccc2C=CN1C(=O)c1ccccc1 (configuration not stated)	8.9µM*	8%	-6%	-10%[57.5 µM]
CCOC(=O)c1cc(C)n(Cc2cccc(OC)c2OC)c1C	4µM*	4%	2%	-26%[57.5 µM]
Cc1ccsc1/C=N/Nc1nc(=O)[nH]nc1C	3.5µM*	u	0%	-13%
CC1(C(=O)O)CCC2(C)CCC3(C)C(=CC(=O)[C@@H]4C5(C)CC[C@H](O[C@H]6O[C@H](C(=O)O)C(O)C(O)[C@H]6O[C@@H]6O[C@H](C(=O)O)C(O)C(O)C6O)C(C)(C)[C@@H]5CCC43C)[C@@H]2C1 (some centres not stated)	x	x	2%	x
Cc1ccc(/C=C/c2onc(C)c2S(=O)(=O)N2CCC(C(=O)N3CCN(C)CC3)CC2)cc1	6.3µM*	-31%	6%	-20%
Cc1cccc(Oc2ccc(S(=O)(=O)N3CCCCC3)cc2NC(=O)C2=COCCO2)c1	10µM*	7%	7%	-7%
Cc1ccc(NC(=O)CN(C)C(=O)c2cccc(S(=O)(=O)N3CCc4ccccc43)c2)cc1	11µM*	-7%	-6%	-19%
CS(=O)(=O)c1ccccc1C(=O)N1CCN(S(=O)(=O)c2ccc(C3CCCCC3)cc2)CC1	10µM*	-7%	-1%	-35%
Cc1ccc(OC(C)C(=O)Nc2ccncc2)cc1 (configuration not stated)	10%	1%	-5%	-21%
CC1CCCCN1CCNS(=O)(=O)c1ccc2c(c1)oc(=O)n2C (configuration not stated)	-5%	-5%	-9%	i
COc1ccc(NC(=O)C(NC(=O)Cc2cccs2)c2ccc(OC)cc2)cc1 (configuration not stated)	2%	-8%	x	-1%
COc1ccc(C(=O)Nc2ccc(C)cn2)c(OC)c1	2µM*	8%	-18%	-77%[57.5 µM]
CCN1CCN(c2ccc(NC(=O)c3ccc4c(c3)OCCO4)cc2C)CC1	6.3µM*	-5%	7%	-19%
CNc1sc(C(=O)c2ccc(F)cc2)c(N)c1-c1nc2ccccc2s1	0%	11µM*	10%	-5%[57.5 µM]
Cc1ccc(S(=O)(=O)NCCC(=O)NC(C)CCc2ccccc2)cc1 (configuration not stated)	u	-9%	8%	-7%
C=CCOc1ccc(/C=C2\SC(=S)N(NS(=O)(=O)c3ccc(C)cc3)C2=O)cc1	u	u	0%	i
COc1ccccc1N1CCN(C(=O)c2ccc3c(=O)n(Cc4ccc5c(c4)OCO5)c(=O)[nH]c3c2)CC1	u	-9%	-4%	-9%
CCCCOc1ccc(CSCCNC(=S)Nc2ccccc2)cc1	1.8µM*	3.2µM*	-4%	-31%
C/C(=N\NC(N)=O)c1ccccc1Cl	5%	-4%	8%	-10%
